The molecules below were run on glycogen synthase kinase-3 (GSK3A per assay name; protocol says GSK3B) (assay: GSK3 binders on small-molecule microarrays, primary screen, biochemical, small-molecule microarray, 635 nm fluorescence, GSK3A (AID 1103; also: the record names both GSK3A and GSK3B)). Details: small-molecule microarray binding, fluorescence 635 nm; higher = more signal.

Row | Structure (SMILES) | composite z-score
1 | CN1C(=O)C2CC=C(C3=CCO[C@@H]3[C@H]3CCCN3S(=O)(=O)c3ccccc3[N+](=O)[O-])CC2C1=O (some centres undefined) | -0.12
2 | COc1cccc(C)c1NC(=O)O[C@H]1[C@H](OC(=O)Nc2ccccc2)[C@@H](OC(=O)Nc2ccccc2)[C@@H](OC)O[C@@H]1CO | 0.927
3 | COCCCNC(=O)[C@@]1(c2ccc([N+](=O)[O-])cc2)CC(=O)N(C2CCCCC2)[C@@H]1c1ccc(CO)cc1I | 1.16
4 | CO[C@H]1O[C@H](CO)[C@@H](OC(=O)Nc2cccc(F)c2)[C@H](OC(=O)c2cc3ccccc3[nH]2)[C@H]1OC(=O)c1cc2ccccc2[nH]1 | -0.199
5 | C=C(COC)/C(=C/C[C@@H](OC(C)=O)c1cccc(OCCO)c1)c1cnc2ccccc2c1 | 0.917
6 | CCCC[C@@H](O)C1=C(C)Cn2c(=O)n(-c3ccccc3)c(=O)n2[C@H]1CO | -0.349
7 | CCCCC(=C=CC[C@@H](O)c1ccccc1OCCO)C[C@@H](O)c1ccccn1 | -0.644

These molecules were tested against Epidermal growth factor receptor (Homo sapiens) (UniProt P00533) (assay: EGFR binders on small-molecule microarrays, primary screen, biochemical, small-molecule microarray, 635 nm fluorescence (AID 1104;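 also: score merges 667 nm emission intensity with spot signal to noise over triplicate slides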)). Details: EGFR binding, higher = more signal.
Chain of Epidermal growth factor receptor (Homo sapiens) (P00533 whole entry, looked up): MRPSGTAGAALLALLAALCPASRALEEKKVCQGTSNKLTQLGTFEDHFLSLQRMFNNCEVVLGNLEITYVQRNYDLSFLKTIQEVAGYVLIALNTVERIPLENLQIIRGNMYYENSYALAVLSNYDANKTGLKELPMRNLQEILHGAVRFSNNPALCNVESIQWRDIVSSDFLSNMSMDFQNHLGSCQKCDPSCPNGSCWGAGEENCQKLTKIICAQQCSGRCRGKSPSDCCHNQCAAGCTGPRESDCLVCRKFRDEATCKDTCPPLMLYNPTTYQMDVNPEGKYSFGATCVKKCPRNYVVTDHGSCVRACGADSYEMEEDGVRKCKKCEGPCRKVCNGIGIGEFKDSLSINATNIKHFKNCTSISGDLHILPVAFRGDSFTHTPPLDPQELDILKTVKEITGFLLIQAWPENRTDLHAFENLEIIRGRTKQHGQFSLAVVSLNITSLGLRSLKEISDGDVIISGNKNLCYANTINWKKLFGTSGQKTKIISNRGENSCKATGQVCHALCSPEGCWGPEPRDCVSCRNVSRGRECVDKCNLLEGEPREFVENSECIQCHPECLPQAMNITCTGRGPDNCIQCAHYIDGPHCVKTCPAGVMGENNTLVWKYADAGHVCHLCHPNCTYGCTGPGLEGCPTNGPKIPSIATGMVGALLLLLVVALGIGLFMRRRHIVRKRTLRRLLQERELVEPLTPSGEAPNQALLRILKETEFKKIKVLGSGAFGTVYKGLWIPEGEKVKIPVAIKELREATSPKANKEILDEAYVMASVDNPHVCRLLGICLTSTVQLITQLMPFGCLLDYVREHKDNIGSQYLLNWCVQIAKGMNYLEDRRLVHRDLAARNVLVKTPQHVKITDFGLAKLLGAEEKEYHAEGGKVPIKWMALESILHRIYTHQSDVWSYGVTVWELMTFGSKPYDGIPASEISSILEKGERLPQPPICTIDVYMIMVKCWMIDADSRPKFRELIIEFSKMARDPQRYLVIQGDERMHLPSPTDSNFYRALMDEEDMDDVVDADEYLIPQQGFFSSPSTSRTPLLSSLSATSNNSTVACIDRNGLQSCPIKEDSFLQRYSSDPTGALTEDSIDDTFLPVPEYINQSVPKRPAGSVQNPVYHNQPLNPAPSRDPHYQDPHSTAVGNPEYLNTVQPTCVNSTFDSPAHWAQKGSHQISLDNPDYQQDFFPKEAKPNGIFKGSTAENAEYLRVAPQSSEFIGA

Row | Structure (SMILES) | composite z-score
8 | C=CCNC(=O)[C@H]1[C@@H]2C(=O)O[C@@H](c3ccccc3)[C@@H](c3ccccc3)N2[C@@H](c2ccc(O)cc2)[C@]12C(=O)N(C(=O)OCCOC)c1ccc(C#Cc3ccc(OC)cc3)cc12 | 0.215
9 | O=C1OC[C@@H](c2ccccc2)n2cc(/C=C/c3ccccc3)cc21 | -0.609
10 | COc1c(C)cc(-c2nc(-c3ccccc3)c3c(c2C)CO[Si]3(C(C)C)C(C)C)cc1C | 0.387
11 | C=C(CCCC)/C(=C/C[C@@H](OC(C)=O)c1cccc(OCCO)c1)c1cc(C(=O)OC)ccc1OC | -0.347
12 | CC1CC/C=C\[C@H]2OC34C=CCN(C(C)C)C(=O)[C@H]3N(C(C)CO)C(=O)[C@@H]4C2C(=O)O1 (some centres undefined) | -0.467
13 | CCCCC(=C=CC[C@@H](O)c1ccc(OCCO)cc1)CCO | -0.899
14 | COc1ccc(C(=O)Nc2ccc(CN3C(=O)[C@]4(O[C@H](CC(=O)N(CCO)Cc5ccccc5)[C@@H]([Si](C)(C)c5ccc(OC)cc5)[C@@H]4C)c4ccccc43)cc2)cc1 | 0.918
15 | COC(=O)[C@@]1(Cc2ccc(F)cc2)[C@H]2c3cc(C(=O)N(C)C)n(Cc4ccc(C(F)(F)F)nc4)c3C[C@H]2CN1C(=O)c1ccccc1 | 0.389
16 | O=C(NCCN1CCOCC1)[C@@H]1c2ccccc2C(=O)N(CC23CC4CC(CC(C4)C2)C3)[C@H]1c1ccc(CO)cc1 | 0.634
17 | CO[C@H]1O[C@H](CO)[C@@H](OC(=O)Nc2cccc(F)c2)[C@H](OC(=O)Nc2ccc3c(c2)OCO3)[C@@H]1OC(=O)Nc1ccc2c(c1)OCO2 | 0.0595
18 | CN(C)CCCCCCNC(=O)[C@@H]1C[C@@H]2C(=O)N[C@@H](CCCC[N+](C)(C)C)C(=O)N2[C@@H]1c1cccc(OCCO)c1 | -0.962
19 | CN(C)C(=O)[C@]1(CCS(=O)(=O)c2ccccc2)N=C(c2ccc(OCCCO)cc2)O[C@@H]1c1ccccc1CN=[N+]=[N-] | -0.126
20 | CN1C(=O)C2C=CC(C(O)c3ccc([N+](=O)[O-])cc3)N(Nc3ccccc3)C2C1=O (centres undefined) | 0.0754
21 | CCOC(=O)C[C@H]1[C@H](OC(=O)c2ccccc2-c2ccccc2)[C@@H](NC(=O)CC(C)C)c2cc(OCCCO)ccc2N1C(=O)c1ccccc1 | 0.405
22 | O=C1C2C=CC(C(O)C3CC=CCC3)N(Nc3ccc([N+](=O)[O-])cc3)C2C(=O)N1c1ccccc1 (centres undefined) | 0.619
23 | COc1cccc(C)c1NC(=O)O[C@H]1[C@H](OC(=O)Nc2ccc3c(c2)OCO3)[C@H](OC(=O)Nc2ccc3c(c2)OCO3)[C@@H](OC)O[C@@H]1CO | 0.169
24 | CC(C)(C)OC(=O)CC[C@]1(C(N)=O)N=C(c2ccc(OCCCO)cc2)O[C@H]1c1ccccc1N=[N+]=[N-] | -0.204
25 | C=CCN1C(=O)[C@]2(O[C@H](CCO)[C@@H]([Si](C)(C)c3ccc(OC)cc3)[C@@H]2C)c2cc(N3C(=O)c4ccccc4Oc4ccccc43)ccc21 | 0.0038
26 | C=C(/C=C\CNS(=O)(=O)c1ccc(C)cc1)[C@H](O)[C@H]1CCCN1S(=O)(=O)c1ccccc1[N+](=O)[O-] | 0.629
27 | COC(=O)[C@@]1(Cc2ccc(F)cc2)[C@H]2c3cc(C(=O)N4CCCC4)n(C[C@H](O)CO)c3C[C@H]2CN1C(=O)c1ccccc1 | -0.0057
28 | O=C1O[C@H](c2ccccc2)[C@H](c2ccccc2)N2[C@H]1[C@@H](C(=O)O)[C@]1(C(=O)Nc3ccccc31)[C@H]2c1ccc(OCCO)cc1 | -0.055
29 | COc1ccc(CCNC(=O)[C@@H]2c3ccccc3C(=O)N(C(C)C)[C@H]2c2ccc(CO)cc2)cc1 | -0.736

Reference: PubChem BioAssay
